Data reported in PubChem BioAssay AID1030 (National Center for Advancing Translational Sciences (NCATS), 2008).
Out of some 220,000 compounds screened, about 16,000 (7.3%) were called active. Inconclusive results (about 25%) are left out. The full list was thinned out, with actives kept by preference. A number with no mark means an inactive call. The call rests on the fitted dose curve; in most records, active means well fitted inhibition curve with a large enough effect (not every such curve was filed as active); inconclusive means small, poorly fitted or top-dose-only effect, or another doubt; inactive means no such curve, though single readings can be large or run the other way.

The molecules below were run against Aldehyde dehydrogenase 1A1 (Homo sapiens) (UniProt P00352) (assay: qHTS Assay for Inhibitors of Aldehyde Dehydrogenase 1 (ALDH1A1)). Details: Purified ALDH1A1, NADH fluorescence, propionaldehyde substrate; series mostly up to 75.3 µM; activity, negative = inhibition: at the top concentration.
Sequence of Aldehyde dehydrogenase 1A1 (Homo sapiens) (P00352 whole entry, looked up): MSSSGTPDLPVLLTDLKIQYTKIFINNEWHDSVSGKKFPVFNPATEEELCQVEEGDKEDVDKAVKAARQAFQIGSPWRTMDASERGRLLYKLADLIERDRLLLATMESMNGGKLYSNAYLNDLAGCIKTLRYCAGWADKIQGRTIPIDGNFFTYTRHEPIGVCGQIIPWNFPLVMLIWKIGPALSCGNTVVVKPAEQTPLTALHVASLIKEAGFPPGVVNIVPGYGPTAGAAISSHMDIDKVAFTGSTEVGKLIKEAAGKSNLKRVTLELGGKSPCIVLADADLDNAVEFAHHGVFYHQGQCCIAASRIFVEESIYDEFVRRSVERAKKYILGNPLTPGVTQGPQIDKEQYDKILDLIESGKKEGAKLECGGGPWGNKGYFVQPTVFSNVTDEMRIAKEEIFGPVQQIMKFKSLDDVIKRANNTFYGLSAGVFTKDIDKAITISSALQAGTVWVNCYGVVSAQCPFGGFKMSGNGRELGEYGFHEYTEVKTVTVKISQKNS
Potency means the concentration at half of the fitted maximal effect.
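Wherever activity, negative = inhibition is given: plate controls were no enzyme wells and a reference inhibitor.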

Compound	activity, negative = inhibition	Potency
Cc1cc(C)c(NC(=O)C[N+](C)(C)CC(O)COc2cccc3ccccc23)c(C)c1 (configuration not stated)	-4.91%	
O=C(Nc1ccccc1N1CCN(C(=O)c2ccccc2)CC1)c1ccc2c(c1)OCO2		10 µM (active)
Cc1cc(C)n(C(=O)c2ccc(S(=O)(=O)N3CCCC3)cc2)n1	-6.45%	
Cc1ccc(S(=O)(=O)NC(C(=O)N2CCOCCOCCOCCOCC2)c2ccccc2)cc1 (configuration not stated)	-1.15%	
COC(=O)c1sc(SC)c(S(=O)(=O)C(C)C)c1N/N=C(\C#N)S(=O)(=O)c1ccccn1	-9.06%	
CC(=O)Nc1ccccc1OC(C)C(=O)N1CCC(C)CC1 (configuration not stated)	5.08%	
C/C(=N/NC(=O)c1ccn(C)n1)c1ccncc1	3.35%	
COc1ccc(N(C)S(=O)(=O)c2cccc3nsnc23)cc1	12.9%	
CCOc1cc(/C=N/NC(=O)c2ccc(CSc3nncn3C)cc2)ccc1OCC(=O)N1CCOCC1	1.26%	
CCOc1ccc(N2CC(C(=O)NCCN3C(=O)S/C(=C\c4cccnc4)C3=O)CC2=O)cc1 (configuration not stated)	-7.75%	
O=C(N/N=C/c1cc2c(cc1Br)OCO2)C1COc2ccccc2O1 (configuration not stated)		25.1 µM (active)
O=C(c1cccc(S(=O)(=O)N2CCOCC2)c1)N1CCOCC1	-5.52%	
CCNC(=O)COc1cc(C)c(Br)c(C)c1	10%	
COc1cc(NC(=S)NNC(=O)CC(C)C)c(OC)cc1Cl		25.1 µM (active)
COC(=O)C1=C(C)N(c2ccc(C)cc2)/C(=C/c2ccc(O)cc2)C1=O	1.55%	
Cc1ccc(S(=O)(=O)N(C)CC(=O)NC2CCCC2)cc1	-2.42%	
CCCOc1ccc(NC(=O)CC2C(=O)N(C)C(=S)N2Cc2ccc3c(c2)OCO3)cc1 (configuration not stated)	4.02%	
Cc1nn(C(=O)c2ccoc2C)c(N)c1-c1ccccc1	1.61%	
CCCn1c(N)c(C(=O)CSc2nnc(-c3cccnc3)n2-c2ccc(C)cc2C)c(=O)[nH]c1=O	-1%	
CC1=NN(C(=O)c2ccc(Br)cc2)C(O)(c2ccccc2)C1 (configuration not stated)	-5.04%	
CCOC(=O)C1(Cc2ccccc2C(F)(F)F)CCN(C(=O)c2cc(C)n(C)n2)CC1	-6.02%	
Cc1cc(C)n(CCNC(=O)CC2C(=O)NCCN2Cc2ccc(C)o2)n1 (configuration not stated)	-0.0057%	
COCCNC(=S)Nc1cc(S(=O)(=O)N2CCOCC2)ccc1N1CCCCC1		5.01 µM (active)
O=C(CSc1ncn[nH]1)Nc1ccnc2ccccc12		22.4 µM (active)
CN(C)CCn1c(=S)[nH]c2ccc(Cl)cc2c1=O	7.33%	
Cc1cccc(NC(=O)CSc2nc3[nH]ncc3c(=O)[nH]2)c1	6.36%	

Compound	activity, negative = inhibition	Potency
O=C(COC(=O)[C@H](Cc1ccccc1)NC(=O)c1cccs1)Nc1cc(F)ccc1F		14.1 µM (active)
Cc1ccc(N(CCC(=O)O)S(=O)(=O)c2cccc(C(F)(F)F)c2)cc1	4.5%	
Cc1nc2ccccn2c1C(=O)NN=C1CCN(C)CC1		20 µM (active)
COCCNC(=O)/C(C#N)=C/c1cccc(OCc2ccccc2)c1	-8.15%	
CCOC(=O)N1CCC(NC(=O)C(NS(=O)(=O)c2ccc3c(c2)CCN3C(=O)CC)C(C)C)CC1 (configuration not stated)	-1.13%	
O=C(O)CSCC(=O)Nc1ccc(C(F)(F)F)cc1	-4.77%	
O=C(CNS(=O)(=O)c1ccccc1)NCC(=O)OCc1ccccc1F	-0.533%	
N#CCCN1CCN(S(=O)(=O)c2ccc(S(=O)(=O)N3CCCC3)cc2)CC1	-6.46%	
COC(=O)Cc1csc(Nc2c(C)n(C)n(-c3ccccc3)c2=O)n1	11.6%	
Cc1ccnc2nc(C(=O)Nc3nnc(-c4ccccc4)o3)nn12	8.11%	
CC(=O)Nc1ccc(/C=N/NC(=O)c2cccs2)cc1	3.71%	
CCOP(=O)(OCC)C(Nc1ccc([N+](=O)[O-])cc1)c1ccc(Cl)cc1 (configuration not stated)	2.42%	
COc1ccc(NC(=O)/C(Cl)=C(/Cl)S(=O)Cc2ccc(C)cc2)cn1 (configuration not stated)		5.01 µM (active)
CC(=O)N1CCN(S(=O)(=O)c2ccc(C)c([N+](=O)[O-])c2)C1C(C)C (configuration not stated)	-3.06%	
CC(C)NC(=S)NN=C1CCCCCCCCCCC1	-4.75%	
COc1cc(/C=C/C2=CC(C)(C)NC(=S)N2)cc(OC)c1OC		3.98 µM (active)
CCCCC(=O)NNC(=S)NC(=O)C(c1ccccc1)c1ccccc1	0.816%	
COc1cc(/C=C2/C(=O)ON=C2C)ccc1OCc1cccc(F)c1		10 µM (active)
CC(=O)Nc1nc2ccccc2n1Cc1ccc(C)cc1	0.717%	
CC(=O)NC(=S)NNC(=O)c1ccc(Br)cc1		11.2 µM (active)
C/C=C/c1ccc(OCCOc2ccc(C=O)cc2OC)c(OC)c1	1.06%	
Clc1ccc(-c2csc(-c3ccncc3)n2)cc1	-2.8%	
CCN=c1sc(C(=O)Nc2ccccc2)c(C)n1CC	-2.58%	
Cc1ccc(S(=O)(=O)N2CCC(C(=O)NCC3CCCO3)CC2)cc1 (configuration not stated)	15.3%	
C=CCn1c(COc2ccc(F)cc2)nnc1SCC(=O)Nc1cccc(S(N)(=O)=O)c1	-0.0485%	
Fc1ccc(CNc2nc3ccccc3n3nnnc23)cc1	-5.38%	
